# From the supplement of paper PMC8728848
# Only a selection was taken, and the strongest signals are over-represented in it overall.
# B1: SP16664D-bth-476-27-476 (Bacteroides thetaiotaomicron) (protein)
# chain: DDLEVGKNIDESAYSGIYENNAYLRDGKSNLVSKVVELHGETYATTVKMGLSKTPNTATSAKVKIDAAYLETYNKAHNTDFALYPQDLVTFANEGILTVNANTKSAEVEMTIRAGEGLQEDKTYAIPVAISDQSSDITIKDEDAKHCIYLVKDMRNAGDAYKGEGVMQGYLFFEVNDVNPLNTLSFQLENGKLLWDVVVLFAANINYDAEAGRPRVQCNPNVQYLLDNNETLLQPLRRRGVKVLLGLLGNHDITGLAQLSEQGAKDFAREVAQYCKAYNLDGVNYDDEYSNSPDLSNPSLTNPSTAAAARLCYETKQAMPDKLVTVFDWGQMYGVATVDGVDAKEWIDIVVANYGSAAYPIGQMTKKQCSGISMEFNLGGGGSLSASKAQSMIDGGYGWFMGFAPSPAKYGSVFSRLQGGGEVLYGSNVAAPTIFYKKNDPTPYKYPDDL
# Columns and labels:
# Assay in all cases: glycan array binding signal (z-score within array); higher = stronger binding
# Conditions in all cases: glycan notation: IUPAC condensed, linker removed
# Fuc(a1-2)Gal = molecular target: Fuc(a1-2)Gal
# How it was run: (§1)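 Arrays were curated from the Consortium for Functional Glycomics database, 3228 in total, and kept only where the protein sequence was available. Binding is expressed as a within-array Z-score. This score was averaged across arrays of the same protein sequence at different concentrations or buffers and across linkers, and negative values can be read as non-binding.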
# Fuc(a1-2)Gal(b1-4)Glc6S = molecular target: Fuc(a1-2)Gal(b1-4)Glc6S
# How it was run: as §1
# [1] = molecular target: Fuc(a1-2)Gal(b1-4)GlcNAc(b1-2)Man(a1-3)[Fuc(a1-2)Gal(b1-4)GlcNAc(b1-2)Man(a1-6)]Man(b1-4)GlcNAc(b1-4)[Fuc(a1-6)]GlcNAc
# How it was run: as §1
# [2] = molecular target: Fuc(a1-2)Gal(b1-4)GlcNAc(b1-3)GalNAc
# How it was run: as §1
# [3] = molecular target: Fuc(a1-2)Gal(b1-4)[Fuc(a1-3)]GlcNAc(b1-3)GalNAc
# How it was run: as §1
# [4] = molecular target: Fuc(a1-2)Gal(b1-4)[Fuc(a1-3)]GlcNAc(b1-3)[Neu5Ac(a2-6)Gal(b1-4)GlcNAc(b1-6)]Gal(b1-4)Glc
# How it was run: as §1
# [5] = molecular target: Fuc(a1-2)[Gal(a1-3)]Gal(b1-4)GlcNAc(b1-6)GalNAc
# How it was run: as §1
# [6] = molecular target: Fuc(a1-2)[Gal(a1-3)]Gal(b1-4)[Fuc(a1-3)]Glc
# How it was run: as §1
# [7] = molecular target: Fuc(a1-2)[GalNAc(a1-3)]Gal
# How it was run: as §1
# [8] = molecular target: Fuc(a1-3)[Gal(b1-4)]GlcNAc(b1-2)Man(a1-3)[Fuc(a1-3)[Gal(b1-4)]GlcNAc(b1-2)Man(a1-6)]Man(b1-4)GlcNAc(b1-4)GlcNAc
# How it was run: as §1
# [9] = molecular target: Fuc(a1-3)[Gal(b1-4)]GlcNAc(b1-2)Man(a1-3)[Fuc(a1-3)[Gal(b1-4)]GlcNAc(b1-2)Man(a1-6)]Man(b1-4)GlcNAc(b1-4)[Fuc(a1-6)]GlcNAc
# How it was run: as §1
# [10] = molecular target: Fuc(a1-3)[Gal3S(b1-4)]GlcNAc
# How it was run: as §1
# Fuc(a1-4)GlcNAc = molecular target: Fuc(a1-4)GlcNAc
# How it was run: as §1
# Fuc(b1-3)GlcNAc = molecular target: Fuc(b1-3)GlcNAc
# How it was run: as §1
# Gal(a1-3)Gal(b1-3)GlcNAc = molecular target: Gal(a1-3)Gal(b1-3)GlcNAc
# How it was run: as §1
# [11] = molecular target: Gal(a1-3)Gal(b1-3)GlcNAc(b1-3)GalNAc
# How it was run: as §1
# Gal(a1-3)Gal(b1-4)Glc = molecular target: Gal(a1-3)Gal(b1-4)Glc
# How it was run: as §1
# Gal(a1-3)Gal(b1-4)GlcNAc = molecular target: Gal(a1-3)Gal(b1-4)GlcNAc
# How it was run: as §1
# [12] = molecular target: Gal(a1-3)Gal(b1-4)GlcNAc(b1-3)GalNAc
# How it was run: as §1
# Gal(a1-4)Gal(b1-4)GlcNAc = molecular target: Gal(a1-4)Gal(b1-4)GlcNAc
# How it was run: as §1
# [13] = molecular target: Gal(b1-3)GlcNAc(b1-3)Gal(b1-4)GlcNAc(b1-3)Gal(b1-4)GlcNAc(b1-2)[Gal(b1-3)GlcNAc(b1-3)Gal(b1-4)GlcNAc(b1-3)Gal(b1-4)GlcNAc(b1-6)]Man(a1-6)[Gal(b1-3)GlcNAc(b1-3)Gal(b1-4)GlcNAc(b1-3)Gal(b1-4)GlcNAc(b1-2)Man(a1-3)]Man(b1-4)GlcNAc(b1-4)[Fuc(a1-6)]GlcNAc
# How it was run: as §1
# [14] = molecular target: Gal(b1-3)GlcNAc(b1-3)GalNAc
# How it was run: as §1
# [15] = molecular target: Gal(b1-3)[Fuc(a1-4)]GlcNAc(b1-2)Man(a1-3)[Gal(b1-3)[Fuc(a1-4)]GlcNAc(b1-2)Man(a1-6)]Man(b1-4)GlcNAc(b1-4)[Fuc(a1-6)]GlcNAc
# How it was run: as §1
# [16] = molecular target: Gal(b1-3)[Fuc(a1-4)]GlcNAc(b1-3)Gal(b1-3)[Fuc(a1-4)]GlcNAc
# How it was run: as §1
# Gal(b1-4)Glc = molecular target: Gal(b1-4)Glc
# How it was run: as §1
# [17] = molecular target: Gal(b1-4)GlcNAc(b1-3)Gal(b1-4)GlcNAc(b1-3)Gal(b1-4)GlcNAc
# How it was run: as §1
# [18] = molecular target: Gal(b1-4)GlcNAc(b1-3)Gal(b1-4)GlcNAc(b1-3)Gal(b1-4)GlcNAc(b1-2)[Gal(b1-4)GlcNAc(b1-3)Gal(b1-4)GlcNAc(b1-3)Gal(b1-4)GlcNAc(b1-6)]Man(a1-6)[Gal(b1-4)GlcNAc(b1-3)Gal(b1-4)GlcNAc(b1-3)Gal(b1-4)GlcNAc(b1-2)Man(a1-3)]Man(b1-4)GlcNAc(b1-4)[Fuc(a1-6)]GlcNAc
# How it was run: as §1
# [19] = molecular target: Gal(b1-4)GlcNAc(b1-3)Gal(b1-4)GlcNAc(b1-3)Gal(b1-4)GlcNAc(b1-3)Gal(b1-4)GlcNAc(b1-3)Gal(b1-4)GlcNAc(b1-2)Man(a1-3)[Gal(b1-4)GlcNAc(b1-3)Gal(b1-4)GlcNAc(b1-3)Gal(b1-4)GlcNAc(b1-3)Gal(b1-4)GlcNAc(b1-3)Gal(b1-4)GlcNAc(b1-2)Man(a1-6)]Man(b1-4)GlcNAc(b1-4)[Fuc(a1-6)]GlcNAc
# How it was run: as §1
binder,measurement,setting,value
B1,glycan array binding signal (z-score),Fuc(a1-2)Gal,-0.249
same,glycan array binding signal (z-score),Fuc(a1-2)Gal(b1-4)Glc6S,0.006
same,glycan array binding signal (z-score),[1],0.161
same,glycan array binding signal (z-score),[2],-0.244
same,glycan array binding signal (z-score),[3],0.134
same,glycan array binding signal (z-score),[4],-0.167
same,glycan array binding signal (z-score),[5],0.007
same,glycan array binding signal (z-score),[6],-0.184
same,glycan array binding signal (z-score),[7],-0.152
same,glycan array binding signal (z-score),[8],0.013
same,glycan array binding signal (z-score),[9],3.02
same,glycan array binding signal (z-score),[10],-0.196
same,glycan array binding signal (z-score),Fuc(a1-4)GlcNAc,5.19
same,glycan array binding signal (z-score),Fuc(b1-3)GlcNAc,-0.141
same,glycan array binding signal (z-score),Gal(a1-3)Gal(b1-3)GlcNAc,0.314
same,glycan array binding signal (z-score),[11],-0.337
same,glycan array binding signal (z-score),Gal(a1-3)Gal(b1-4)Glc,-0.117
same,glycan array binding signal (z-score),Gal(a1-3)Gal(b1-4)GlcNAc,-0.212
same,glycan array binding signal (z-score),[12],-0.12
same,glycan array binding signal (z-score),Gal(a1-4)Gal(b1-4)GlcNAc,-0.17
same,glycan array binding signal (z-score),[13],0.144
same,glycan array binding signal (z-score),[14],0.061
same,glycan array binding signal (z-score),[15],0.054
same,glycan array binding signal (z-score),[16],1.49
same,glycan array binding signal (z-score),Gal(b1-4)Glc,-0.258
same,glycan array binding signal (z-score),[17],0.004
same,glycan array binding signal (z-score),[18],1.01
same,glycan array binding signal (z-score),[19],20
